This note sets out measurements from PubChem BioAssay.

Assay [1] is described as follows: inhibitors of TNFa-induced NFkB p65 translocation, primary screen, imaging, HUVEC, MLSMR starter and 10KST1 sets (AID 438;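 active = inhibition above 20% together with a positive visual image hit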;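 also: compound added about 3h40 before a 20 min TNFalpha stimulation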;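 as to inhibition: signal is the nuclear over cytoplasmic p65 intensity ratio per well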). To be noted: HUVEC TNFa-induced p65 nuclear translocation; cell count: measured here: nuclei count (cytotoxicity indicator), at 2.08 µM; inhibition: at 2 µM, stronger effect = higher value, 0% TNFa-plus-vehicle, 100% no-TNFa wells.
Assay [2] is described as follows: inhibitors of mutant huntingtin aggregation, primary screen, imaging, exon1htt(103Q)mCFP cells, high-content imaging (AID 483;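 active = visual image review flags a hit and inhibition of aggregation exceeds 20%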;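 also: compound exposure lasted 3 days before fixation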;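 as to nuclei count: percent of the per-plate median nuclei count of sample wells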). To be noted: exon1htt(103Q)mCFP cell line, aggregate imaging, at 2 µM; inhibition of aggregation: stronger effect = higher value; nuclei count: measured here: cell count, toxicity.
Assay [3] is described as follows: inhibitors of E-selectin induction by TNFa, primary screen, imaging, HUVEC, immunofluorescence, MLSMR starter and 10KST1 sets (AID 487;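 active = visually confirmed hit in the image check and inhibition above 20%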;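 as to inhibition: signal is fraction of cell area covered by stained E-selectin grains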;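 as to nuclei count: 100% = median nuclei count of all wells on the same plate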). To be noted: HUVEC TNFalpha-induced E-selectin immunofluorescence imaging, at 2 µM; inhibition: stronger effect = higher value; nuclei count: measured here: cell number, toxicity.
A short description of assay [4]: DUSP6 inhibitors restoring Erk phosphorylation by chemical complementation, primary imaging in DUSP6-transfected HeLa (AID 609;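 active = compounds giving at least 50% inhibition in the cell-based MKP-3 phosphatase rescue imaging test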;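 as to inhibition: phospho-Erk level distribution per well compared with pooled transfected vehicle control wells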). To be noted: HeLa MKP-3 transfected, phospho-Erk imaging KS statistic, at 10 µM, cells stimulated with TPA for 15 min.
Assay [5] deals with Dual specificity protein phosphatase 6 (Homo sapiens) (UniProt Q16828). Described as above. To be noted: HeLa MKP-3 transfected, phospho-Erk imaging KS statistic; at 10 µM; stronger effect = higher value; cells stimulated with TPA for 15 min.
For assay [6], the target named is Voltage-gated potassium channel subunit beta-2 (Rattus norvegicus) (UniProt P62483). Nature of the assay: KvBeta enzyme negative modulators, primary screen, biochemical, NADPH fluorescence (AID 622;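 active = fluorescence slope higher than the sample average by over 3 SD, cut at about -0.22 in these data, passing the limit was not always enough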;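 also: slope of raw intensity against log time taken from 70 to 1610 s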). The following applies: recombinant KvBeta, 4-cyanobenzaldehyde reduction, at 10 µM, stronger effect = higher value.
Assay [7] has the same target. Nature of the assay: KvBeta positive modulators, primary screen, biochemical, NADPH fluorescence (AID 623;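 active = NADPH fluorescence slope more negative than the mean of all samples by about 3 SD, 99.7% confidence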;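 also: fluorescence intensity change per second fitted from 20 to 320 s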). To be noted: Recombinant KvBeta, NADPH fluorescence decrease slope, 10 min; at 10 µM; stronger effect = lower value.
Assay [8] deals with Alpha-2C adrenergic receptor (Homo sapiens) (UniProt P18825). Nature of the assay: modulators of alpha2C/GIRK thallium flux, primary screen, cell-based, HEK293 alpha2C/GIRK1/2 (AID 624).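 Also: slope of fluorescence ratio to pre-addition baseline per second over 15 to 24 s.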 To be noted: thallium flux BTC fluorescence, at 10 µM, actives lie on both sides.
The nature of assay [9]: inhibitors of larval lipid processing in zebrafish, primary screen, whole organism, PED6 fluorescence, gall bladder and intestine (AID 686;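 active = a full or partial loss of lipid-probe fluorescence in the fish gall bladder, intestine or both, judged by eye; inactive = no fluorescence loss, or compound toxic to the fish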;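 also: larvae 5 to 7 days old with five fish per well; signal comes from phospholipase A2 cleavage of quenched PED6 carried via bile; overnight exposure to compound and PED6 before scoring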). The following applies: Zebrafish larvae PED6 lipid processing, fluorescence scoring; screened at 20 µM (by protocol).
Assay [10] is described as follows: inhibitors of Chlamydomonas gravitaxis, primary screen, whole organism, Chlamydomonas reinhardtii, WT vs cilia-less mutant, absorbance, 96-well (AID 463189;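 active = inhibition at or above 50% relative to wild type and mutant plate controls; inactive = inhibition below 50%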;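 also: 0% = wild type cc124 cells in DMSO and 100% = ciliumless bld1 mutant cells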). To be noted: OD600 absorbance, 2 days, at 10 µM, stronger effect = higher value.
The nature of assay [11]: inhibitors of Sendai virus-induced IRF3 signaling, primary screen, TLR/RLR signaling modifier project, cell-based, Sendai virus stimulus, luciferase, 10K MLSCN set (AID 602276;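 active = inhibition at or above 50% at 10 µM; inactive = inhibition below 50%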;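 also: firefly luciferase from ISG56 promoter only with Renilla not read in this screen; 0% = Sendai virus plus DMSO and 100% = medium plus DMSO without virus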). To be noted: HEK293 RL24 IRF3 luciferase reporter, at 10 µM, stronger effect = higher value. In general terms: Reporter assays use an easily measured gene product as a stand-in for the process of interest.
Assay [12] in a line: inhibitors of poly I:C-induced TLR3 signaling, primary screen, cell-based, poly I:C stimulus, luciferase, 10K MLSCN set (AID 602277;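 active = inhibition of the reporter signal at or above 50%; inactive = inhibition below 50%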). To be noted: HEK293-TLR3 RL24 IRF3 luciferase reporter, at 10 µM, stronger effect = higher value.
Where [13] appears, read: measured here: cell density z-score.
Setting [14] is: measured here: nuclear c-Myc green intensity z-score.
The mark [15] stands for this setting: measured here: nuclear pErk red intensity z-score, stronger effect = higher value.

Calls of active or inactive are those of the source.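 The calls were made as follows, unless noted: active = fluorescence slope after compound addition differing from the mean of all screened samples at 99.7% confidence, in either direction; inactive = the rest.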

Sequence of Dual specificity protein phosphatase 6 (Homo sapiens) (Q16828 whole entry, looked up): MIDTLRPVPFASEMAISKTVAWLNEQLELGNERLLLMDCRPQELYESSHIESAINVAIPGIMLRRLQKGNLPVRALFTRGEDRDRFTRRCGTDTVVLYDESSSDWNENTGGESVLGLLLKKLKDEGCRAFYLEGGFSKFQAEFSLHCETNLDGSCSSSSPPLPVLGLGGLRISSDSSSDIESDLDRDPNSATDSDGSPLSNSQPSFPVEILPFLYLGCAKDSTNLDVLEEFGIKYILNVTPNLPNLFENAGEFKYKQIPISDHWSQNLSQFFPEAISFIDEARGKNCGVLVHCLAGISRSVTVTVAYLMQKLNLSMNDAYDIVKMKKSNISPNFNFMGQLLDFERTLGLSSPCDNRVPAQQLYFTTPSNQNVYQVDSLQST
Sequence of Voltage-gated potassium channel subunit beta-2 (Rattus norvegicus) (P62483 whole entry, looked up): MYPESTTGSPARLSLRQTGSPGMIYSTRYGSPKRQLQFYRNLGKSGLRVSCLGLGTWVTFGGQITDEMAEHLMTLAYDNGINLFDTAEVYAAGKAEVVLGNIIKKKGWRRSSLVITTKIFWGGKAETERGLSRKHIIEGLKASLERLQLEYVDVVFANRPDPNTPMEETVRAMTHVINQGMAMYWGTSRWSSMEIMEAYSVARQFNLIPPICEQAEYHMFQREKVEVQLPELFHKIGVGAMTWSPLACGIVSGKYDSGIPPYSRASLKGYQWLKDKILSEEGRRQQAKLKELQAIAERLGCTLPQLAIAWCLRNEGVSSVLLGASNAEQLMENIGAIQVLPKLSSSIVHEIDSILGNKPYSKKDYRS
Sequence of Alpha-2C adrenergic receptor (Homo sapiens) (P18825 whole entry, looked up): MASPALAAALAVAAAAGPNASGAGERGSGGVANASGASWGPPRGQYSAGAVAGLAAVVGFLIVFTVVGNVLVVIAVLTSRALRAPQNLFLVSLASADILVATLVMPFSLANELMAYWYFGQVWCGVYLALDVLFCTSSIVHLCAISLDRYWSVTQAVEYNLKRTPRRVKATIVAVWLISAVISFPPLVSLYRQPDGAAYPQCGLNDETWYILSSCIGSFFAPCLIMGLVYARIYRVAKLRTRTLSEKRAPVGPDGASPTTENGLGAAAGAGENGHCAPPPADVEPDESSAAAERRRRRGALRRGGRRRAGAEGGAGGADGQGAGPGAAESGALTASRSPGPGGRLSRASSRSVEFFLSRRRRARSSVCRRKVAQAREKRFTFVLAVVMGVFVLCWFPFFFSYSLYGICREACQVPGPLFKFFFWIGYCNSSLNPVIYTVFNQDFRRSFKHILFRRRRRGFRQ

As usually defined, the inhibition is the change of the read-out against control, counted positive when it falls. For the compound `Cc1ccc(N(CC(O)CN2CCCC2)S(=O)(=O)c2ccc(C)cc2)cc1` (stereo not given), the cell count in assay [1] is 415. For the same compound, the inhibition in assay [1] was -5.4% (inactive); in assay [3] it was -210% (inactive); in assay [5] it was 13.2% (inactive); in assay [10], 7.07% (inactive); in assay [11], -14.3% (inactive); in [12], -1.97% (inactive). The inhibition of aggregation in assay [2] was 8.3% (inactive). For the same compound, the nuclei count in [2] amounted to 97.4%; in assay [3] it was 148%. For the same compound, the z-score is 1.32 in [4] (setting [13]), -1.19 in assay [4] (setting [14]) and -0.796 in [4] (setting [15]). In assay [6], the fluorescence slope was -0.388 (inactive). Moreover, the NADPH fluorescence slope in assay [7] is -5e-05 (inactive). Further, the slope in assay [8] was 0.00478 (inactive). In assay [9], the compound was called inactive.

Regarding `O=C(C1=C(O)C(=O)N(c2ncccn2)C1c1cccc(Cl)c1)c1ccco1` (stereo not given), in assay [1], the cell count was 454. Moreover, the inhibition in assay [1] is -2.1% (inactive); in assay [3], -61.9% (inactive); in assay [5] it was -4.7% (inactive); in [10], 3.84% (inactive); in assay [11], 11% (inactive); in assay [12] it was 1.21% (inactive). Also, in assay [2], the inhibition of aggregation is 23.5% (inactive). Further, the nuclei count in assay [2] came out at 97.7%; in assay [3], 138%. For the same compound, the values for the z-score in assay [4] (setting [13]), in assay [4] (setting [14]) and in [4] (setting [15]) were 0.991, -0.348 and 0.185, respectively. For the same compound, the fluorescence slope in assay [6] was -0.349 (inactive). Besides, the NADPH fluorescence slope in [7] was -2.5e-05 (inactive). For the same compound, the slope in assay [8] was 0.00586 (inactive). In assay [9], the call was inactive.

With `COC(=O)C1=C(N)Oc2cc(C)[nH]c(=O)c2C1c1ccncc1` (stereo not given), the cell count in assay [1] was 415. Further, the inhibition in assay [1] was -3.5% (inactive); in assay [3] it was -70.4% (inactive); in [5], 11.4% (inactive); in assay [10], 35.9% (inactive); in assay [11] it was 22.8% (inactive); in [12], 38.8% (inactive). In addition, in assay [2], the inhibition of aggregation is 5.1% (inactive). The nuclei count in assay [2] stood at 99.8%; in assay [3], 132%. For the same compound, the z-score in assay [4] (setting [13]) was 1.07; in [4] (setting [14]) it was -0.647; in [4] (setting [15]), -1.1. Besides, the fluorescence slope in assay [6] is -0.45 (inactive). For the same compound, the NADPH fluorescence slope in assay [7] is -0.000119 (inactive). In addition, in assay [8], the slope is 0.00625 (inactive). Also, in assay [9], the compound was called inactive.

Turning to `O=C(COc1ccccc1)Nc1ccc(-c2nnc(-c3ccco3)o2)cc1`, the cell count in assay [1] came to 458. Moreover, the inhibition in [1] is -4.3% (inactive); in [3] it was -252% (inactive); in assay [5], 3.97% (inactive); in assay [10], -15.4% (inactive); in [11] it was -55.4% (inactive); in [12], -103% (inactive). The inhibition of aggregation in assay [2] was 7.5% (inactive). The nuclei count in [2] worked out at 101%; in assay [3], 102%. In addition, the z-score in [4] (setting [13]) was -2.58; in assay [4] (setting [14]), 1.43; in assay [4] (setting [15]), -0.658. Also, in assay [6], the fluorescence slope is -0.499 (inactive). The NADPH fluorescence slope in [7] was -2.1e-05 (inactive). In [8], the slope is 0.00796 (inactive). Moreover, in assay [9], the call was inactive.

With `Cc1ccc(S(=O)(=O)NCC(=O)OCN2C(=O)c3ccccc3C2=O)cc1`, the cell count in [1] turned out to be 416. Moreover, the inhibition was -4.7% (inactive) in [1]; -23.1% (inactive) in [3]; 7.93% (inactive) in assay [5]; 45.3% (inactive) in assay [10]; 11.3% (inactive) in assay [11]; -3.4% (inactive) in [12]. The inhibition of aggregation in assay [2] was -19.8% (inactive). For the same compound, the nuclei count in assay [2] was found to be 85.7%; in assay [3], 93.4%. Also, the z-score in [4] (setting [13]) was -0.341; in assay [4] (setting [14]), -0.796; in assay [4] (setting [15]) it was 0.197. Further, in [6], the fluorescence slope was -0.574 (inactive). Besides, the NADPH fluorescence slope in assay [7] was 4e-05 (inactive). Moreover, the slope in assay [8] is 0.00572 (inactive). For the same compound, the compound was classed as inactive in assay [9].
